Test results reported in PubChem BioAssay AID587 (National Center for Advancing Translational Sciences (NCATS), 2007).
Screen size: about 59,000 compounds; about 35 (0.06%) were called active. Not shown: some 19% with an inconclusive outcome. Cut-off read from the data, not from the text of the source: active = max dye-equivalent concentration above about 10 nM; inconclusive = between about 1.1 nM and that limit; inactive = weaker than that. What follows is part of a selection rich in actives, with near analogues and random picks from the rest.

assay: qHTS Assay for Spectroscopic Profiling in Texas Red Spectral Region; conditions: Compound fluorescence, Texas Red channel, 547/618 nm
Description: NIH Molecular Libraries Screening Centers Network [MLSCN] NIH Chemical Genomics Center [NCGC] […] Occasionally, the artifactual effect may originate from the compound#s own spectral or other biophysical properties which generally tend to track its assay concentration. Pre-screening/profiling the library with respect to the compounds# spectral properties should help one exclude false positives early on. While the most informative fluorescent profiling data set is obtained by performing a full excitation and emission scan of each well by using a monochromator-based plate reader, such an approach is practical only on a very limited scale as scanning each well requires long time. An alternative approach, applied here, is to perform plate reader scans using selected excitation and emission wavelength pairs to generate a multidimensional relational database that correlates compound concentration and the respective relative fluorescence intensity at a given wavelength set. A standard curve of Texas Red (TR) present on each plate as six-point concentration series, was used to compute a normalized fluorescence response, termed dye-equivalent concentration, for each compound at each concentration.
NCGC Assay Protocol Summary: Buffer: 100 mM Tris buffer, pH 8.0 Dye standard plate: The wells in columns 1 through 4 of a Kalypsys polypropylene 1536-well compound plate were filled with standard solutions of fluorophore corresponding to the spectral region of interest. Solutions of TR were placed in the following wells: U1, V1: 3 mM, U2, V2: 300 uM, U3, V3: 30 uM, U4, V4: zero (DMSO), W1, X1: 3 uM, W2, X2: 900 nM, W3, X3: 300 nM, W4, X4: zero (DMSO). Assay Steps: Six uL of buffer were dispensed to 1536-well Greiner black plates. Compounds and dye standards (23 nL) were transferred via Kalypsys PinTool. The plates were incubated for 15 min at room temperature, and then read on ViewLux (Perkin-Elmer) High-throughput CCD imager using 547 nm and 618 nm excitation and emission filter set. Keywords: NIH Roadmap, MLSCN, MLI, MLSMR, qHTS, NCGC, Texas Red, Fluorescent Profiling.

Max dye-equivalent concentration, inactive:
COCCn1c(=O)c(C)nc2cnc(N(C)C)nc21, O=C(O)CCC(=O)N(Cc1ccco1)c1nc(-c2ccccc2)cs1, CCOCCN(C=O)c1cccc(OC)c1, COc1ccc2nc(NC3=NCN(CC4CCCO4)CN3)nc(C)c2c1 (stereo not given), Cc1c(S(=O)(=O)O)ccc(N=Nc2c(O)c(C(=O)O)cc3ccccc23)c1Cl, COc1c(F)c(F)c(-c2csc(N)n2)c(F)c1F, CCCCCNC(=O)Cc1ccc(OC)cc1, CSc1ncccc1C(=O)OCC(=O)N1CCOCC1, COc1ccc(-c2nc3cnc(OC)nc3n(Cc3ccc(F)cc3)c2=O)cc1, COc1ccc(-c2nc3cnc(Oc4ccccc4)nc3n(Cc3cccs3)c2=O)cc1, CCC(C)(C(=O)NC1CCCC1)N(C(=O)CNC(C)=O)c1ccc(C)cc1 (stereo not given), CS(=O)(=O)NCc1ccc(C(=O)NCc2ccccc2)cc1, CC(C)c1nc2oc3c(N4CCN(C)CC4)ncnc3c2c2c1CCC2, COc1cccc(Cn2c(=O)c(CCc3ccccc3)nc3cnc(N(C)C)nc32)c1, COc1ccc2[nH]c(=O)c(CN(CC3CCCO3)C(=O)Nc3ccccc3)cc2c1 (stereo not given), CCOC(=O)CSc1nc2sc3c(c2c(=O)[nH]1)CC(C)(C)OC3, CCCC(=O)N1c2ccc(-c3csc(N)n3)cc2CC1C (stereo not given), Cc1nn(-c2ccccc2)c2sc(C(=O)N(Cc3ccco3)C(C)C(=O)NC(C)(C)C)cc12 (stereo not given), CC(C)(C)n1nc2c(c1NC(=O)c1ccc(S(=O)(=O)N3CCCC3)cc1)CS(=O)C2 (stereo not given), Cc1cccc2cc(CN(Cc3nnnn3Cc3ccccc3)C3CCCC3)c(=O)[nH]c12, Cc1cc(N2CCCCC2)nc2ccc(Cc3ccc4nc(N5CCCCC5)cc(C)c4c3)cc12, COCCNc1cc(-c2c(C)noc2C)ncn1, O=c1c(-c2ccc(F)cc2)nc2cnc(N3CCOCC3)nc2n1-c1ccccc1, COc1ccc(CCn2c(-c3ccco3)nc3nc4ccccc4nc32)cc1OC, CCOC(=O)C1CCN(C(=O)Cn2cc(C#N)c3ccccc32)CC1, O=C(NCCCCO)C(F)(F)C(F)(F)C(F)(F)C(=O)NCCCCO, COCCn1c(=O)c(CCc2ccccc2)nc2cncnc21, CCNc1ncc2ncc(=O)n(Cc3cccc(OC)c3)c2n1, COCCn1c(=O)c(-c2cccc(F)c2)nc2cncnc21, CCN(CC)C(=O)N1CCN(C(=O)c2ccc(C)cn2)CC1, O=C(Cn1ccc(=O)[nH]c1=O)Nc1ccc(C(=O)O)c(O)c1, O=C(Nc1ccc2c(c1)OCCO2)C1CCCN(c2ncccn2)C1 (stereo not given), O=C(O)C1CCCCC1C(=O)Nc1ccc(Cl)cc1 (stereo not given), CN/C(=C\[N+](=O)[O-])NCCSCc1csc(CN(C)C)n1, Cc1cc(C)nc(SCc2nnc(SCC(=O)Nc3ncc(C)s3)n2Cc2ccco2)n1, Cn1c(-c2ccc(C(=O)c3ccccc3)s2)nc2ccccc21, N#CCCn1c(=O)c(-c2cc(F)cc(F)c2)nc2cnc(Oc3ccccc3)nc21, COc1ccc(N2CCN(Cc3cc(=O)oc4ccc5ccccc5c34)CC2)cc1, CCNc1nc(NCC)nc(N(C)n2cnnc2)n1, COc1ccc(-n2ncc3c(N4CCc5ccccc54)ncnc32)cc1, CCCCn1c(SCC(=O)N2CCC(C(=O)OCC)CC2)nc2cc(S(N)(=O)=O)ccc21, c1cncc(CNc2ccnc(-c3ccc4c(c3)OCO4)n2)c1, COc1ccc(OCc2cccc(C(=O)N3CCCC3)c2)cc1, CCOCCOC(=O)C1=C(C)N(C)C(=O)NC1c1ccccc1F (stereo not given), CCNc1ncc2nc(CCc3ccccc3)c(=O)n(-c3ccc(OC)cc3)c2n1, Nc1nonc1-c1nc2ccccc2n1CCC(=O)O, CC(C)NC(=O)N1CC[C@@]2(CCCN(C(=O)c3ccco3)C2)C1, CC(C)C(NC(=O)c1cccc(S(=O)(=O)N2CCOCC2)c1)C(=O)NCCc1ccccn1 (stereo not given), C[N+]1(CCNC(=O)/C=N/O)CCCCC1, CCOC(=O)c1[nH]c2ccc(C)cc2c1N=C(C)N(C)C, CCOc1ccccc1/C=c1\sc2nc(-c3ccco3)nn2c1=O, Cc1cc(C)c(C#N)c(SCc2ccccc2C(=O)O)n1, CCCS(=O)(=O)C(=C1Nc2ccccc2N1)S(=O)(=O)CCC, Cc1noc(C)c1-c1nc(Nc2ccccc2)c2ccccc2n1, CCc1ccccc1NC(=O)CSc1nnc([C@@H](NC(=O)OC(C)(C)C)C(C)C)o1
